Hits are enriched below; roughly 2.4% of the tested compounds scored in any of these assays.
FEN1 inh – qHTS Assay for the Inhibitors of Human Flap endonuclease 1 (FEN1); Potency, µM (highest dose often 114 µM), for the others: at the highest dose activity change, negative = inhibition, hits mostly inhibitors; P39748; Recombinant FEN1 flap cleavage, fluorescence, 15 min; 0.35% of 390,000 active; note: % is set by controls: 0 for no effect and ±100 for the full control effect; nearly all actives have a fitted effect of over 65% in size
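In this screen, 50 nM flap DNA substrate was added to 10 nM FEN1 pretreated with compound for 15 min at room temperature; cleavage was followed with reads at 0 and 15 min, and Hill fitting gave concentration–response parameters.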
POLB inh – qHTS Assay for Inhibitors of DNA Polymerase Beta; Pol beta primer extension/strand displacement, fluorescence kinetic; Potency, µM (highest dose often 114 µM), for the others: top-dose activity change, negative = inhibition, most hits filed as inhibitors; 1.3% of 340,000 active; AID 485314, 2010; note: % is set by controls: 0 for no effect and ±100 for the full control effect
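Preincubation: enzyme (10 nM) with compound, 15 min, RT. Reaction: substrate added to 50 nM final. Reads: 0 and 10 min. Analysis: normalized, Hill fit.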
WRN helicase inh – qHTS for Inhibitors of WRN Helicase | Potency, µM (doses to about 114 µM), inactives show at the highest dose activity change, negative = inhibition, actives largely listed as inhibitors | 0.46% of 360,000 active | WRN helicase unwinding, fluorescent forked duplex, kinetic | Bifunctional 3'-5' exonuclease/ATP-dependent helicase WRN (Homo sapiens), Q14191; note: % is set by controls: 0 for no effect and ±100 for the full control effect; nearly all actives have a fitted effect of over 55% in size
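WRN at 20 nM final was preincubated with compound for 15 min at room temperature; reaction started with 100 nM forked duplex oligonucleotide carrying fluorophore and quencher plus 2 mM ATP (final). Unwinding followed kinetically by red fluorescence (ex 525/em 598 nm).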
POLI inh – qHTS for Inhibitors of Polymerase Iota; Potency, µM (doses to about 115 µM), for inactives: at the highest dose activity, negative = inhibition, usual class: inhibitors; Pol iota fluorescent replication assay, 10 min; 1% of 390,000 active
Target sequence (Q9UNA4 whole entry, looked up): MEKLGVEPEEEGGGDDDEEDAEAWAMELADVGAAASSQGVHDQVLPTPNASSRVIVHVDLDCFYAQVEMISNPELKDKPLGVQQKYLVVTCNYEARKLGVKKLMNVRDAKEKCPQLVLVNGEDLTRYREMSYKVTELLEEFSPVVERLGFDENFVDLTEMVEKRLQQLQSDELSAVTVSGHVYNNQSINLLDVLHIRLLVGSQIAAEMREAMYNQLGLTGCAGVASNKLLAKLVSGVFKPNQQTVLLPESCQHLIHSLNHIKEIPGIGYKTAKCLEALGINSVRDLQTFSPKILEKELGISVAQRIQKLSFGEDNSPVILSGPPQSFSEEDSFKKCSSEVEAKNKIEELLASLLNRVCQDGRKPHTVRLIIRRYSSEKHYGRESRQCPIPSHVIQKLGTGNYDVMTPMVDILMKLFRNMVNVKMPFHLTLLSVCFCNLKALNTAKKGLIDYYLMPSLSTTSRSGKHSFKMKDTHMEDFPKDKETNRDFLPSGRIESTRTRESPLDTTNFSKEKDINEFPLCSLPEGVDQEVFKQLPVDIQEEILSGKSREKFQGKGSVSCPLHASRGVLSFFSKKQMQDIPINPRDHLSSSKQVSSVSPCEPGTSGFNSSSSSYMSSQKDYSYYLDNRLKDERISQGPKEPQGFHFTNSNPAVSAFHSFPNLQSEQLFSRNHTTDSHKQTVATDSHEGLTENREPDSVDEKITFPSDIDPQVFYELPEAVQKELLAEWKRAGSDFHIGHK
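Fluorescent replication assay read twice, at 0 min and 10 min after adding 50 nM (final) substrate. Enzyme (10 nM) and compounds were first incubated 15 min at room temperature; enzyme-free buffer wells were negative controls.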
POLK inh – qHTS for Inhibitors of Polymerase Kappa; DNA polymerase kappa (Homo sapiens), Q9UBT6; purified Pol kappa, fluorescent DNA synthesis assay, 10 min; Potency, µM (titrated, usually from 107 µM), without a hit: top-dose activity, negative = inhibition, usual class: inhibitors; 0.53% of 400,000 active; AID 588579, 2011; note: % is set by controls: 0 for no effect and ±100 for the full control effect
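First, compounds were pin-transferred onto 10 nM Pol kappa. After 15 min at room temperature, substrate was added to 50 nM final. Fluorescence was then measured kinetically at 0 and 10 min.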
Pol eta inh – qHTS for Inhibitors of Polymerase Eta; Potency, µM (highest dose often 114 µM), for inactives: at the highest dose activity change, negative = inhibition, most hits filed as inhibitors; DNA polymerase eta (Homo sapiens), Q9Y253; AID 588591, 2011; recombinant Pol eta, fluorescent DNA replication assay; 1.2% of 390,000 active; note: % is set by controls: 0 for no effect and ±100 for the full control effect
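Pol eta at 10 nM preincubated with compounds 15 min at room temperature; reaction started with fluorescent substrate (50 nM final) and read kinetically at 0 and 10 min.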
* marks the source's active call; other numbers are inactive results; ? = inconclusive; . = no result given; [ ] = dose if it differs, or a comment. Calls come from the whole dose curve; as a rule, active = well fitted curve in the direction sought with a large enough effect; inconclusive = small, poorly fitted or top-dose-only effect, or another doubt; inactive = no such curve, though single readings can be large; an effect the other way counts as inactive or inconclusive. Potency is the fitted concentration of half-maximal effect.

SMILES	FEN1 inh	POLB inh	WRN helicase inh	POLI inh	POLK inh	Pol eta inh
COc1ccc(/C=N/NC(=O)c2cc(-c3cccn3C)n[nH]2)cc1OC	?	8.91µM*	-7.2%[11.6 µM]	?	?	?
COc1ccc(N(CC(=O)Nc2cc(OC)cc(OC)c2)S(=O)(=O)c2c(C)noc2C)cc1	-10.1%	0.0%	.	89.1µM*	-28.2%	-19.9%
CN1C2C=C3C(C#N)=C(N)C(C#N)(C#N)[C@@H](c4cccc(F)c4)[C@@H]3C1CC2 (some centres undefined)	-2.3%	43.7%	-4.2%[57.1 µM]	20µM*	-6.7%	-10.9%
CCc1ccc(S(=O)(=O)/N=C2/C=C(Sc3ncn[nH]3)C(=O)c3ccccc32)cc1	79.4µM*	-25.4%	20µM*	1.12µM*	-27.7%	6.31µM*
Cc1ccc(S(=O)(=O)N2CCOCC2)cc1NC(=O)COC(=O)C1COc2ccccc2O1 (centres undefined)	-3.1%	0.7%	-7.6%	0.4%	-2.7%	-19.5%
O=C(NCc1ccco1)c1ccc(S(=O)(=O)N2CCCCC2)cc1	-14.3%	3.1%	-10.1%	-11.9%	-6.8%	-3.6%
COc1ccc(C(=O)N(C)c2ccccc2C(=O)NCCc2ccccc2)cc1	19.7%	29.1%	2.0%	-2.4%	-1.5%	-20.8%
Cc1nnc(N/N=C/c2ccco2)n1N	-2.9%	30.3%	-10.0%	10µM*	-7.4%	-14.8%
Brc1ccc(C2=CC(c3cccs3)n3ncnc3N2)cc1 (centres undefined)	-22.6%	50.1µM*	-3.3%	?	-23.6%	?
Fc1ccc(/C=N/Nc2nccnc2Cl)cc1	-1.0%	32.4%	1.3%	18.2%	-15.8%	-23.2%
CS(=O)(=O)c1cc([N+](=O)[O-])c(Sc2nc3ccccc3[nH]2)c([N+](=O)[O-])c1	-15.6%	-1.9%	56.2µM*	?	-5.5%	-4.4%
CCOC(=O)c1cnn2c(N)c(C#N)nnc12	-5.8%	3.9%	-13.3%	89.1µM*	-8.5%	?
CN1/C(=C/c2cc[n+](C)c3ccccc23)C=Cc2ccccc21	44.7µM*	31.6µM*	28.2µM*	27.4%	-17.1%	-17.5%
COc1cccc(NC(=O)CN(C)C(=O)CC2CCCC2)c1	12.5%	.	-0.7%	?	-2.8%	-8.0%
Cc1ccc(C2C(C#N)=C(N)SC(N)=C2C#N)cc1	-4.8%	0.1%	-29.1%	3.3%	-10.4%	-4.5%
O=C(Nc1ccc(Br)cn1)c1coc(=O)c(Br)c1	-3.3%	?	-23.5%	39.8µM*	?	44.7µM*
Cc1ccc(-c2c(C#N)c(N)n3c(nc4ccccc43)c2C#N)cc1	-12.9%	-9.8%	-25.9%	?	-10.5%	?
COc1cc(OC)cc(C(=O)Nc2cc(-c3nc4cc(Cl)ccc4o3)ccc2Cl)c1	-3.9%	10.7%	.	-16.3%	1.9%	4.0%
Cc1ccc(S(=O)(=O)N2CCN(C(=O)c3cccc(-n4cccc4)c3)CC2)cc1	-3.5%	.	?	22.4µM*	79.4µM*	17.8µM*
N=c1c(C(=O)NCc2ccc3c(c2)OCO3)cc2c(=O)n3ccccc3nc2n1Cc1cccnc1	?	39.8µM*	-15.2%	39.8µM*	-20.1%	?
CC(=O)Nc1ccc(NC(=O)CSc2ccc(-c3cccs3)nn2)cc1	-6.9%	-12.9%	-7.8%	-25.9%	-5.3%	-3.2%
Cc1ccc(N(C(=O)CNC(=O)c2ccco2)C(C(=O)NC2CCCCC2)c2cccnc2)cc1C (centres undefined)	3.5%	4.5%	-2.5%	142.7%	-18.2%	-21.1%
N/C(=N\OC(=O)Cc1cccs1)c1ccccc1	-19.0%	-13.7%	-25.3%	3.7%	-26.7%	15.8µM*
CCOC(=O)C1=C(C)N=C2SC(C(=O)OC)=CC(=O)N2C1c1ccc(OC)cc1 (centres undefined)	-2.0%	-19.4%	0.4%[11.6 µM]	89.1µM*	-24.3%	-12.8%
